# Experimental data taken from PubChem BioAssay (EPA / NIEHS).
# Results filed as inconclusive are left out. Activity calls are given as the source filed them. The calls were made as follows, unless noted: active = hit-call score of the fitted dose curve at least 0.9, where 1 is the maximum; inconclusive = response in the unintended direction; inactive = score below 0.9.
# Columns and labels:
# [1] = biological target: rat Thyrotropin Releasing Hormone Receptor (TRH), Trhr (gene 25570) (UniProt Q01717); assay: NVS_GPCR_rTRH: NovaScreen (NVS) G Protein-Coupled Receptor Assay for rat Thyrotropin Releasing Hormone Receptor (TRH) (AID 2283329);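 also: hit means lower bound tracer signal versus DMSO baseline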
# Procedure, shortened: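 Rat forebrain membranes; radioligand displacement at TRH receptor by filter-based scintillation counting, read 4 h after dosing. Duplicate single-point screen at 25 uM, actives rerun in concentration series; loss of signal relative to DMSO.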
# [2] = biological target: rat Peripheral-type Benzodiazepine Receptor (PBR), Tspo (gene 24230) (UniProt P16257); assay: NVS_MP_rPBR: NovaScreen (NVS) Membrane Protein Assay for rat Peripheral-type Benzodiazepine Receptor (PBR) (AID 2283335)
# Procedure, shortened: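 Competitive displacement of specific radioligand from rat kidney membrane PBR, read by filtration and scintillation after 1 h. Compounds first tested at 25 uM in duplicate, then in concentration series; signal loss relative to DMSO.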
# [3] = NVS_IC_rCaBTZCHL: NovaScreen (NVS) Ion Channel Assay for Calcium Channel, Type L, Benzothiazepine Site (CaBTZCHL) (AID 2283337)
# Procedure, shortened: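 Test chemicals were added to rat cortical membranes and incubated 1.5 h with a tritiated or iodinated radioligand for the benzothiazepine site. Bound ligand was separated by filtration and counted. Actives from the 25 uM duplicate screen were retested in concentration series.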
# [4] = tested on: guinea pig Histamine Receptor (H2), gene 100729734; assay: NVS_GPCR_gH2: NovaScreen (NVS) G Protein-Coupled Receptor Assay for guinea pig Histamine Receptor (H2) (AID 2283342)
# Procedure, shortened: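 Guinea pig striatal membrane preparation with specific radioligand; bound counts measured by filtration and scintillation 1 h post-dosing, DMSO as baseline. Chemicals passing a 25 uM duplicate screen were titrated to a 50 uM maximum.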
# [5] = biological target: rat Gamma-Aminobutyric Acid Type A Receptor, Non-Selective (GABAR-NonSelective), Gabra1 (gene 29705) (UniProt P62813); assay: NVS_LGIC_rGABAR_NonSelective: NovaScreen (NVS) Ligand-Gated Ion Channel Assay for rat Gamma-Aminobutyric Acid Type A Receptor, Non-Selective (GABAR-NonSelective) (AID 2283326)
# Procedure, shortened: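 Compounds were first screened in duplicate at 25 uM, with actives run as singleton concentration series (max 50 uM). Binding of a radioligand to rat whole-brain GABA-A preparation was measured by filtration and scintillation counting after 1 h, DMSO baseline.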
# [6] = biological target: Voltage-gated inwardly rectifying potassium channel KCNH2 (Homo sapiens) (UniProt Q12809); assay: NVS_IC_hKhERGCh: NovaScreen (NVS) Ion Channel Assay for human Potassium Channel ERG (KhERGCh) (AID 2283333)
# Procedure, shortened: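 Membranes from CHO cells expressing human ERG; displacement of radioligand measured by filtration and scintillation after 0.75 h. Single-concentration duplicate screen at 25 uM, then concentration-response for actives; DMSO baseline.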
# [7] = biological target: Small conductance calcium-activated potassium channel protein 1 (Rattus norvegicus) (UniProt P70606); assay: NVS_IC_rKCaCh: NovaScreen (NVS) Ion Channel Assay for rat Potassium Channel, Ca2+ Act., VI (KCaCh) (AID 2283336)
# Procedure, shortened: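 Filter-based scintillation counting of radioligand bound to rat forebrain membrane preparations, measured 1 h after compound addition. Primary screen used 25 uM in duplicate, with concentration-response follow-up; signal decrease relative to DMSO marks activity.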
# [8] = biological target: rat Glutamate, MK-801 Agonist Site (GluNMDA_MK801), Grin1 (gene 24408) (UniProt P35439); assay: NVS_LGIC_rGluNMDA_MK801_Agonist: NovaScreen (NVS) Ligand-Gated Ion Channel Assay for rat Glutamate, MK-801 Agonist Site (GluNMDA_MK801) (AID 2283340)
# Procedure, shortened: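 Rat forebrain membrane preparation; MK-801-site radioligand binding read by filtration and scintillation after 1.5 h. Single-point 25 uM duplicate screen, followed by singleton concentration series to 50 uM max; DMSO baseline.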
# [9] = biological target: rat Glycine Receptor, Strychnine-sensitive (GlyRStrySens), Glra1 (gene 25674) (UniProt P07727); assay: NVS_LGIC_rGlyRStrySens: NovaScreen (NVS) Ligand-Gated Ion Channel Assay for rat Glycine Receptor, Strychnine-sensitive (GlyRStrySens) (AID 2283341)
# Procedure, shortened: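 Radioligand displacement on rat spinal cord membranes, 1 hr, filter scintillation read-out. Single-concentration duplicate screen at 25 uM; chemicals meeting threshold (e.g., 30% inhibition) rerun in concentration-response up to 50 uM. Loss of binding fitted versus DMSO.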
# [10] = biological target: chimpanzee Androgen Receptor (AR), AR (gene 747460) (UniProt O97775); assay: NVS_NR_cAR: NovaScreen (NVS) Nuclear Receptor Binding Assay for chimpanzee Androgen Receptor (AR) (AID 2283346);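 also: radioligand displacement from AR measured by scintillation counting in a cell-free assay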
# Procedure, shortened: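 Radioligand binding to chimpanzee AR expressed in Sf9/Sf21 cells, cell-free, measured 72 h after dosing by lysate-based scintillation counting. Loss of signal vs DMSO; initial duplicate screen at 25 uM, actives retested in concentration series.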
# [11] = biological target: human Peripheral-type Benzodiazepine Receptor (PBR), TSPO (gene 706) (UniProt P30536); assay: NVS_MP_hPBR: NovaScreen (NVS) Membrane Protein Assay for human Peripheral-type Benzodiazepine Receptor (PBR) (AID 2283331);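 also: hits reduce radioligand binding relative to DMSO baseline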
# Procedure, shortened: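 Cell-free radioligand displacement, human colonic membranes, 1 h exposure. Filter radiodetection read-out. Single-concentration duplicates (25 uM), then concentration-response for actives; DMSO negative control.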
# [12] = biological target: bovine Estrogen Receptor (ER), ESR1 (gene 407238) (UniProt P49884); assay: NVS_NR_bER: NovaScreen (NVS) Nuclear Receptor Binding Assay for bovine Estrogen Receptor (ER) (AID 2283345);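 also: actives lower the bound radioligand count which means they displace the ER ligand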
# Procedure, shortened: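 Cell-free radioligand binding with bovine uterine membrane extracts, read 18 hours after dosing by scintillation counting. Loss of signal versus DMSO baseline indicates displacement. Primary screen run in duplicate at 25 uM, actives followed in concentration series.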
# [13] = biological target: human Constitutive Androstane Receptor (CAR), NR1I3 (gene 9970) (UniProt Q14994); assay: NVS_NR_hCAR_Agonist: NovaScreen (NVS) Nuclear Receptor Binding Assay for human Constitutive Androstane Receptor Agonism (CAR) (AID 2283328)
# Procedure, shortened: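 Actives from a 25 uM duplicate screen were retested in singleton concentration series to 50 uM max. Biochemical TR-FRET assay on extracted CAR protein measured 1 h post-dose, with signal increase over DMSO control.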
# [14] = biological target: human Constitutive Androstane Receptor (CAR), NR1I3 (gene 9970) (UniProt Q14994); assay: NVS_NR_hCAR_Antagonist: NovaScreen (NVS) Nuclear Receptor Binding Assay for human Constitutive Androstane Receptor Antagonism (CAR) (AID 2283344)
# Procedure, shortened: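 Single 25 uM duplicate primary screen, with concentration-series follow-up on actives. Cell-free binding format run in antagonist mode, TR-FRET signal taken 1 h post-dose; activity is signal loss relative to DMSO.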
# [15] = biological target: rat Glutamate, AMPA Site (AMPA), Gria1 (gene 50592) (UniProt P19490); assay: NVS_LGIC_rAMPA: NovaScreen (NVS) Ligand-Gated Ion Channel Assay for rat Glutamate, AMPA Site (AMPA) (AID 2283324)
# Procedure, shortened: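 Screening at 25 uM in duplicate preceded concentration series reaching 50 uM for qualifying compounds. Radioligand displacement on rat forebrain membranes, 1 h, filter-based scintillation readout; reduced binding relative to DMSO.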
# [16] = biological target: Glutamate receptor ionotropic, kainate 1 (Rattus norvegicus) (UniProt P22756); assay: NVS_IC_rKAR: NovaScreen (NVS) Ion Channel Assay for rat Kainic Acid Receptors (KAR) (AID 2283334; active = hit-call score of the fitted dose curve at least 0.9, where 1 is the maximum; inactive = score below 0.9)
# Procedure, shortened: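 Rat forebrain membrane preparation incubated 1 h with radioligand and test chemical; bound signal read by filtration and scintillation. Single-concentration screen at 25 uM, then concentration series to 50 uM maximum.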
# [17] = biological target: human Serotonin, 5-Hydroxytryptamine Receptor 3 (5HT3), HTR3A (gene 3359) (UniProt P46098); assay: NVS_LGIC_h5HT3: NovaScreen (NVS) Ligand-Gated Ion Channel Assay for human Serotonin, 5-Hydroxytryptamine Receptor 3 (5HT3) (AID 2283325)
# Procedure, shortened: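 Initially tested at 25 uM in duplicate, then up to 50 uM in concentration-response for actives, compounds competed with a radioligand for HEK293-derived human 5-HT3 receptor. Bound counts were measured by filtration and scintillation at 1 h; loss of signal versus DMSO.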
# Sequence of rat Gamma-Aminobutyric Acid Type A Receptor, Non-Selective (GABAR-NonSelective), Gabra1 (gene 29705) (P62813 whole entry, looked up): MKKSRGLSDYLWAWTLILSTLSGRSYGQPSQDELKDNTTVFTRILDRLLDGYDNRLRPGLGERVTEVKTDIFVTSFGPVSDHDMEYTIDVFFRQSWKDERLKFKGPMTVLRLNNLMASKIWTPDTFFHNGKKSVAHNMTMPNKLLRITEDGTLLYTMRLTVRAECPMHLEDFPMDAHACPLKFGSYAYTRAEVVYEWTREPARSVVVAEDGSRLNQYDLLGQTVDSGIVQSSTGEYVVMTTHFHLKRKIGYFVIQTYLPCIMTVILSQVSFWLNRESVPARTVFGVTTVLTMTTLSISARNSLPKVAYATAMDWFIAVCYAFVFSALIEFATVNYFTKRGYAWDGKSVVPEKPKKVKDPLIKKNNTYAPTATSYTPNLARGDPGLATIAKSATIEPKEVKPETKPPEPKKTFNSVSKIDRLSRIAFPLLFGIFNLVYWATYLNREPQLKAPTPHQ
# Sequence of Small conductance calcium-activated potassium channel protein 1 (Rattus norvegicus) (P70606 whole entry, looked up): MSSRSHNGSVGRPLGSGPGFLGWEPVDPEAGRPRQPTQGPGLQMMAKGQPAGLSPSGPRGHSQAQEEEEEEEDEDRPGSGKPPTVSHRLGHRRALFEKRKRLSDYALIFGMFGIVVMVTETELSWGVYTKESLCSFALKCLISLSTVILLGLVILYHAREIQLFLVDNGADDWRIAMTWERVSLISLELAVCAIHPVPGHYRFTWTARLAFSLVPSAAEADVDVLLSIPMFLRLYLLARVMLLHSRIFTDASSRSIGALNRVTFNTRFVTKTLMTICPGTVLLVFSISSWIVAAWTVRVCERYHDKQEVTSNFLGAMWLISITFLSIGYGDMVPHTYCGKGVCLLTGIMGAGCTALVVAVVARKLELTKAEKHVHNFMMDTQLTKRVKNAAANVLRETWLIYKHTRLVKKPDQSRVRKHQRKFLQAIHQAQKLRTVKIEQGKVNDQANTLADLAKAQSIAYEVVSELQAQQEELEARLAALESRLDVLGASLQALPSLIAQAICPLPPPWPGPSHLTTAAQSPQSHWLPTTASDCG
# Sequence of rat Peripheral-type Benzodiazepine Receptor (PBR), Tspo (gene 24230) (P16257 whole entry, looked up): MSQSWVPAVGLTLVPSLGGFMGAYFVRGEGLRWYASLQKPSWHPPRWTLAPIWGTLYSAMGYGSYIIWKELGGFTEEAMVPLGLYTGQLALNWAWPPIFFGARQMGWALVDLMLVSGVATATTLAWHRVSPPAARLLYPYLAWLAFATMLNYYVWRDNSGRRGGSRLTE
# Sequence of human Peripheral-type Benzodiazepine Receptor (PBR), TSPO (gene 706) (P30536 whole entry, looked up): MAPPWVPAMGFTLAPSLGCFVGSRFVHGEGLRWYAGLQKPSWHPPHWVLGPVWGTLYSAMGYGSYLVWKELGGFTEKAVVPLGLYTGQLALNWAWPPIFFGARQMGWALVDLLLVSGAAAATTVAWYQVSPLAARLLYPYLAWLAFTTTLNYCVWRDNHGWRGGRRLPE
# Sequence of rat Thyrotropin Releasing Hormone Receptor (TRH), Trhr (gene 25570) (Q01717 whole entry, looked up): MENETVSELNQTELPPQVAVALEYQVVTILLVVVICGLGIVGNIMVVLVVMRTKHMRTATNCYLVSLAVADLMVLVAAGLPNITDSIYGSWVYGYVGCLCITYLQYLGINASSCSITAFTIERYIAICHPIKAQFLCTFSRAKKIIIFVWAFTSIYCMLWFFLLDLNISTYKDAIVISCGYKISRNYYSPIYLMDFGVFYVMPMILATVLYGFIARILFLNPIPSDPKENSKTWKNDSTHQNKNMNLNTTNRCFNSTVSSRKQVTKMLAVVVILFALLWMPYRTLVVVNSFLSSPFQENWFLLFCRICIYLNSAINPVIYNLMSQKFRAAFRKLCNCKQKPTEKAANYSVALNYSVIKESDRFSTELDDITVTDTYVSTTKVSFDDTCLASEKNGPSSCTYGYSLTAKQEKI
# Sequence of bovine Estrogen Receptor (ER), ESR1 (gene 407238) (P49884 whole entry, looked up): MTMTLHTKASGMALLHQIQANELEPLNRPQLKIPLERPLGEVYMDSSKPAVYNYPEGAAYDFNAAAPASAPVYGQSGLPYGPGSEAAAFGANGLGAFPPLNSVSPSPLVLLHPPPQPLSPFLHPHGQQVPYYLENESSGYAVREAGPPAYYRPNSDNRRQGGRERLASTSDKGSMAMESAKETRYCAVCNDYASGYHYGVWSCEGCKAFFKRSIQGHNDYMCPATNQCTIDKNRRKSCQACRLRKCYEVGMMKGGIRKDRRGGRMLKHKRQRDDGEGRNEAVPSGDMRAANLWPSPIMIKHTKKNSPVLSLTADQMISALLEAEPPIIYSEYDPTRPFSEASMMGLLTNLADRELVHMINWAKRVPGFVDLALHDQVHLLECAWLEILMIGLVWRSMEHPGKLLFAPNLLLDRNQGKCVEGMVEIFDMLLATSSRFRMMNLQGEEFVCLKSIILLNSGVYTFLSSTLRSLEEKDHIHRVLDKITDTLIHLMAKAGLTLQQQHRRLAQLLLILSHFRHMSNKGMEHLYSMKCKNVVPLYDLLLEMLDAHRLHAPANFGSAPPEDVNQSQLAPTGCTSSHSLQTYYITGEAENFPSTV
# Sequence of chimpanzee Androgen Receptor (AR), AR (gene 747460) (O97775 whole entry, looked up): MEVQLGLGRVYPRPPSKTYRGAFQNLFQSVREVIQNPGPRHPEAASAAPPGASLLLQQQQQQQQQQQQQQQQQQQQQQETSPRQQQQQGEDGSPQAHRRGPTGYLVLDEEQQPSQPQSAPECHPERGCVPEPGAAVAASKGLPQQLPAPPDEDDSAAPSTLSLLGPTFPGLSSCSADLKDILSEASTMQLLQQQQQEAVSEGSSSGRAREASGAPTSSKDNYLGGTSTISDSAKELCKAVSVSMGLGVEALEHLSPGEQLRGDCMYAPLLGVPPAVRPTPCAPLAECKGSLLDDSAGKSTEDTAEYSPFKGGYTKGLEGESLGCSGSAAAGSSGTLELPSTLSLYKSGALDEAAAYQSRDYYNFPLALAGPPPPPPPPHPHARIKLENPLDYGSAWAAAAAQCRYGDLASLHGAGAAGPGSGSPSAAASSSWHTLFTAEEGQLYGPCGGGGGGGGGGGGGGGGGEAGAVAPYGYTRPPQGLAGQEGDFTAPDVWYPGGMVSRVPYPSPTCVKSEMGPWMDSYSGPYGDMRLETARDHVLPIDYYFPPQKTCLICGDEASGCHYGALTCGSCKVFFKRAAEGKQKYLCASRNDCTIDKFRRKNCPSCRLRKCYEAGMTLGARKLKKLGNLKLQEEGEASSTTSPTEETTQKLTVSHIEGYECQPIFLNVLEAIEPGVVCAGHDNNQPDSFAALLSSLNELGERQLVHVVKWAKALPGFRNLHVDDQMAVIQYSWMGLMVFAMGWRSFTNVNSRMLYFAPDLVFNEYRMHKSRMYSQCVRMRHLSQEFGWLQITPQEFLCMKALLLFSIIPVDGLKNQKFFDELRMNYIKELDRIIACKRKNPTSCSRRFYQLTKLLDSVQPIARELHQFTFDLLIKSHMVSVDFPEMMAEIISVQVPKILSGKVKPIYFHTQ
# Sequence of Voltage-gated inwardly rectifying potassium channel KCNH2 (Homo sapiens) (Q12809 whole entry, looked up): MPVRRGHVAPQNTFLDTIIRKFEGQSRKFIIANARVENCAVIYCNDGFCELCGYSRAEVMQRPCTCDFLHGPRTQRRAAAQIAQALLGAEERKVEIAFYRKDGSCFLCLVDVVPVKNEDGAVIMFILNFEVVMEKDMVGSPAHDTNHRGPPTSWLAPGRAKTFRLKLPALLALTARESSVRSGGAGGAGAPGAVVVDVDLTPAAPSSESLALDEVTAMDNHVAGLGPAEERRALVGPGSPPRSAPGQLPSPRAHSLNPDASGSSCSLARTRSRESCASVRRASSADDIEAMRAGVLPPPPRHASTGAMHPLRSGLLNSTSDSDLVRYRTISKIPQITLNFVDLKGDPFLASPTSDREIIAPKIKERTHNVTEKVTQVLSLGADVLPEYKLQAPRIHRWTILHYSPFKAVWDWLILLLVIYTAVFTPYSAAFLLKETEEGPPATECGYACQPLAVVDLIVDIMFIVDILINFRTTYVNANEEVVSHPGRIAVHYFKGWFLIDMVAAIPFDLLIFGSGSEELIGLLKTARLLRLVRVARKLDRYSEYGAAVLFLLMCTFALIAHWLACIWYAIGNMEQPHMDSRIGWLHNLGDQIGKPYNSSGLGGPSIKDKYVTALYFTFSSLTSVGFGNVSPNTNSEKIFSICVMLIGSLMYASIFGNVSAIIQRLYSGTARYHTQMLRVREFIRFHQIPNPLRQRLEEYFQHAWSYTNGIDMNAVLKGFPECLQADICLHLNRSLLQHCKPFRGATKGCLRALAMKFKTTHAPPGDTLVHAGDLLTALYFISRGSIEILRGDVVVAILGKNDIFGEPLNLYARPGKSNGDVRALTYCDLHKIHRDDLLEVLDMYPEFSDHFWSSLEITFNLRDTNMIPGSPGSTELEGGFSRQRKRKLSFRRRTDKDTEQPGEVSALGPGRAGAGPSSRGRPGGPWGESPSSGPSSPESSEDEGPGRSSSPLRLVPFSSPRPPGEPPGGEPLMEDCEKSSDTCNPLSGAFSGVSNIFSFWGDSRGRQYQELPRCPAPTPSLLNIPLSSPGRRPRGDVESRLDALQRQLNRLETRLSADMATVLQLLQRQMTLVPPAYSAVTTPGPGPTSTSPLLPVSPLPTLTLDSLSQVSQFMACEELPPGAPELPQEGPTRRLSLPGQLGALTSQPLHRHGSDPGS
# Sequence of human Constitutive Androstane Receptor (CAR), NR1I3 (gene 9970) (Q14994 whole entry, looked up): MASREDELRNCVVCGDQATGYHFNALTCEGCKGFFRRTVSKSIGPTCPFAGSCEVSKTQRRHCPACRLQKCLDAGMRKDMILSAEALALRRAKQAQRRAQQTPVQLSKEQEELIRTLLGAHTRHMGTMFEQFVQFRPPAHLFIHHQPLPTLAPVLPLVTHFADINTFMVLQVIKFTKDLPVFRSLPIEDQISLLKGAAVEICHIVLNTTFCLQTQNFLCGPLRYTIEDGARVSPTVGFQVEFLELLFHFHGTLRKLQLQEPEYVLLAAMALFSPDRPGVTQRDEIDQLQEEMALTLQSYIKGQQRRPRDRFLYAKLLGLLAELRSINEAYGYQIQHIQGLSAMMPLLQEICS
smiles,measurement,setting,value
O=C1c2ccccc2C(=O)N1CCc1noc(-c2ccc(CN3CCCCCC3)s2)n1,outcome,[1],inactive
same,outcome,[2],inactive
same,AC50,[3],7.22 µM (active)
same,AC50,[4],8.06 µM (active)
COc1ccc2cc(S(=O)(=O)N[C@H](CC(=O)N[C@H](Cc3ccc(CN4[C@H](C)CCC[C@@H]4C)cc3)C(=O)N(C)C(C)C)c3ccc4c(c3)OCO4)ccc2c1,AC50,[5],11.2 µM (active)
same,AC50,[6],1.21 µM (active)
same,outcome,[7],inactive
same,AC50,[3],3.52 µM (active)
same,outcome,[8],inactive
same,AC50,[9],0.128 µM (active)
same,AC50,[4],20.5 µM (active)
same,AC50,[10],10.8 µM (active)
OC12N=C(c3ccccc3)SC1Cc1cc(Cl)ccc12 (configuration not stated),AC50,[5],2.62 µM (active)
same,outcome,[11],inactive
same,AC50,[2],6.16 µM (active)
same,outcome,[7],inactive
same,outcome,[12],inactive
same,outcome,[10],inactive
Cc1c2ccccc2c(C)c2c1ccc1ccccc12,outcome,[13],inactive
same,AC50,[11],14.6 µM (active)
same,AC50,[2],1.69 µM (active)
same,outcome,[14],inactive
same,outcome,[12],inactive
same,outcome,[10],inactive
CCCCCc1ccc(N)cc1,outcome,[1],inactive
same,outcome,[12],inactive
same,outcome,[10],inactive
Cc1cc(F)ccc1-c1cc(N2CC[C@@H](O)[C@H]2CO)ncc1N(C)C(=O)C(C)(C)c1cc(C(F)(F)F)cc(C(F)(F)F)c1,outcome,[1],inactive
same,AC50,[6],7.95 µM (active)
same,outcome,[3],inactive
same,outcome,[4],inactive
CCN(Cc1cccnc1)C(=O)c1cccc(Cl)c1[C@]1(C)C(=O)N(Cc2ccc(OC)cc2OC)c2ccc(Cl)cc21,AC50,[5],16.8 µM (active)
same,AC50,[11],1.07 µM (active)
same,AC50,[2],1.69 µM (active)
same,outcome,[7],inactive
same,AC50,[3],12.6 µM (active)
same,AC50,[4],1.12 µM (active)
same,outcome,[12],inactive
same,AC50,[10],18.3 µM (active)
O=c1[nH]sc2ccccc12,outcome,[15],inactive
same,outcome,[16],inactive
Cc1cc2c(cc1C(F)(F)F)N(C(=O)Nc1ccc(Oc3cccnc3C)nc1)CC2,AC50,[5],8.52 µM (active)
same,outcome,[12],inactive
same,outcome,[10],inactive
CC(O)CC(C)(C)O (configuration not stated),outcome,[1],inactive
Oc1ccc2ccccc2c1,outcome,[11],inactive
O=C1CCC(C2CCCCC2)CC1,outcome,[1],inactive
same,outcome,[10],inactive
CN(C)c1ccc(C(=C2C=CC(=[N+](C)C)C=C2)c2ccc(N(C)C)cc2)cc1,outcome,[15],inactive
same,AC50,[17],16.7 µM (active)
same,AC50,[11],1.4 µM (active)
same,AC50,[6],5.33 µM (active)
same,AC50,[2],5.36 µM (active)
same,AC50,[3],5.44 µM (active)
same,AC50,[4],0.827 µM (active)
same,outcome,[12],inactive
same,AC50,[10],17.7 µM (active)
